# The list is not random: actives were taken first. Their share in the collection is about 19%.
# HT1080 IDH1KD tx: kills HT-1080 cells with IDH1 knockdown; HT-1080 IDH1 knockdown viability, ATP luminescence, 48 h; Potency, µM (titrated, usually from 46.1 µM), most hits filed as cytotoxic; actives 2% (n = 360,000); AID 686971
#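 HT-1080-IDH1KD cells (IDH1 knocked down), 750/well in RPMI with 5% FBS, treated with compound 48 h at 37 degrees C. Viability by CellTiter-Glo luminescence, normalised to DMSO and no-cell wells; concentration-response curves classed.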
# IL1B secr inh: inhibitors of inflammasome signaling (IL-1 beta secretion); activity change, % at 57.5 µM; THP-1 LPS/ATP IL-1B secretion, AlphaLISA, 16 h; stronger effect = lower value; actives 4.7% (n = 360,000); AID 743279; in the data active = activity change below about -50%; inconclusive = mostly about -30% to -49%
#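 Secreted IL-1B measured by AlphaLISA bead assay after 16 h compound exposure of THP-1 cells; compounds (final up to 57.5 uM) added 1 h before LPS (250 ng/mL) and ATP (1.25 mM) stimulation; lower signal means less secretion.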
# TDP1 cell noCPT: qHTS for Inhibitors of human tyrosyl-DNA phosphodiesterase 1 (TDP1): qHTS in cells in absence of CPT; DT40 Tdp1-/- hTDP1 cells, no CPT, ATP luminescence, 48 h; actives 15% (n = 420,000); Potency, µM (series often up to 46.2 µM), actives largely listed as inhibitors; AID 686978, 2013; also: nearly all actives have a fitted effect of over 55% in size
#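 DT40 Tdp1-/-;hTDP1 cells, no CPT (DMSO vehicle only), 400 cells/well; compounds pin-transferred; ≥48 hr, 37 °C; CellTiter-Glo 30 min RT dark, luminescence read.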
# HT1080-NT tox: kills 2HG-producing HT-1080-NT fibrosarcoma cells; HT-1080-NT fibrosarcoma viability, CellTiter-Glo ATP luminescence, 48 h; Potency, µM (doses to about 46.1 µM), actives largely listed as cytotoxic; actives 1.6% (n = 360,000); AID 686970;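 also: NT is the 2HG producing partner of a matched IDH1 knockdown line; nearly all actives have a fitted effect of over 55% in size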
#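 Luminescent CellTiter-Glo readout after 48 hours of compound exposure at 37 degrees C defined viability of HT-1080-NT cells. Activity was normalized to DMSO wells and cell-free media wells; concentration-response curves were fitted and assigned curve classes.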
# DT40 TDP1 CPT: growth inhibition of DT40 Tdp1-/-;hTDP1 cells with camptothecin (screen for TDP1 inhibitors) | chicken DT40 Tdp1-/-;hTDP1 cells + 20 nM CPT, ATP luminescence, 48 h | actives 12% (n = 420,000) | Potency, µM (highest dose often 46.2 µM), hits mostly inhibitors | AID 686979; also: nearly all actives have a fitted effect of over 55% in size
#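 Cell growth measured by CellTiter-Glo luminescence after a minimum 48 h, 37 C compound exposure with 20 nM CPT in Tdp1-knockout DT40 cells stably expressing hTDP1, seeded 400/well; qHTS titration format.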
# A number is an active result; i = inactive; ? = inconclusive; nt = not tested or not shown; [ ] = dose if it differs, or a comment. Unless noted, calls follow the shape of the dose curve; as a rule, active = well fitted curve in the direction sought with a large enough effect; inconclusive = small, poorly fitted or top-dose-only effect, or another doubt; inactive = no such curve, though single readings can be large; an effect the other way counts as inactive or inconclusive.
SMILES,HT1080 IDH1KD tx,IL1B secr inh,TDP1 cell noCPT,HT1080-NT tox,DT40 TDP1 CPT
CN(Cc1ccccc1)C(=O)c1ncn2c1C(=O)N(C)CC2,i,i,i,i,i
CCN(c1ccc(OC)cc1)S(=O)(=O)c1nnc(NC(=O)c2ccco2)s1,i,?,i,i,i
O=C(O)CCC(=O)Nc1nc2nccc(-c3ccccc3)n2n1,i,i,i,?,i
O=C(Nc1cccc(C(F)(F)F)c1)c1csc(COCCO)n1,i,i,i,i,i
COc1ccc(CNS(=O)(=O)c2cc3c(cc2C)n(C)c(=O)c(=O)n3C)cc1,nt,nt,i,nt,i
CCOC(=O)C1(C(=O)OCC)NC(=O)CC1CC (configuration not stated),i,i,i,i,i
O=C(Cn1c(=O)n(-c2ccc(F)cc2)c(=O)c2sc3ccccc3c21)N1CCCC1,nt,nt,i,nt,i
Cc1ccc2nc(NC(=O)c3cccs3)sc2c1,i,i,i,i,i
CC(C)(C)CC(C)(C)SSc1n[nH]c(=S)s1,i,-73,?,i,?
COc1cccc2sc(N(CCCN(C)C)C(=O)c3sc4ccccc4c3Cl)nc12,i,-67,18µM,i,?
Cc1ccc(N2C(=O)c3ccccc3C2C(=O)c2cc(C)ccc2O)cc1 (configuration not stated),i,?,?,i,?
Cc1ccc(NC(=O)c2cccc3c2C(=O)N(C2CCCCC2)C3)c(Cl)c1,i,nt,i,i,18µM
COc1ccc(CNC(=O)C2CCCN(c3ncnc4c3nc3n4CCCCC3)C2)cc1 (configuration not stated),i,i,?,i,18.4µM
CCOC(=O)c1c(-c2ccc(OC)cc2)csc1/N=C/N(C)C,i,i,26µM,i,i
COc1cc(-c2cc3nc(NCc4cccs4)ccn3n2)cc(OC)c1OC,?,i,10µM,?,10µM
COc1ccc(/C(O)=C(\C#N)c2nc3ccccc3n2C)cc1OC,i,i,i,i,i
CCC1CCCCN1S(=O)(=O)c1ccc(C(=O)Nc2nnc(C3CC3)o2)cc1 (configuration not stated),?,i,?,i,?
O=C(CN1C(=O)NC2(CCCC2)C1=O)OCCOc1ccc(Cl)cc1Cl,i,i,?,i,?
CCN(c1ccccc1)c1nnc(NC(=O)Nc2ccc(Br)cc2)s1,nt,nt,3.7µM,nt,2.9µM
c1ccc(Oc2nnc(-c3cccs3)c3ccccc23)cc1,i,i,?,i,i
COc1ccc(C(C)(O)c2nc(-c3csc4ccccc34)cs2)cc1 (configuration not stated),16µM,i,4.6µM,?,2.9µM
COc1ccc(/C=C/C2=Nc3ccccc3NC(C)(C)C2)cc1OC,i,nt,?,i,?
COc1ccc(C(=O)NNC(=O)c2ccc3ccccc3n2)cc1,?,-98,4.1µM,i,16µM
Cc1cccc(N2CCN(C(=O)CCn3c(=S)[nH]c4cc5c(cc4c3=O)OCO5)CC2C)c1 (configuration not stated),i,i,23.1µM,i,16.4µM
Cc1cccc(CN2CCc3c([nH]c4ccccc34)C2)c1,i,?,18.4µM,i,20.6µM
SMILES,HT1080 IDH1KD tx,IL1B secr inh,TDP1 cell noCPT,HT1080-NT tox,DT40 TDP1 CPT
COc1c(Cl)cc(Cl)cc1C(=O)Nc1ccc(C(=O)O)cc1,i,i,i,i,i
CN1C(N)=NC(=O)/C1=C/c1ccc(OC(F)(F)F)cc1,i,i,i,i,i
CCC(C)Sc1ccc(-c2nc3ccccn3c2NCc2ccccc2)cc1OC (configuration not stated),?,-74,?,?,?
O=C1C2C3C=CC(C3=C3CCCCC3)C2C(=O)N1c1ccccc1 (configuration not stated),i,i,13µM,i,?
O=C(NCc1ccc(Cl)cc1Cl)C1CCN(S(=O)(=O)c2ccc3c(c2)OCCCO3)CC1,i,i,?,i,20.6µM
OC(c1ccccc1)c1nc(-c2ccc(F)c(Cl)c2)cs1 (configuration not stated),?,i,i,?,16.4µM
O=C(Nc1ccc2c(c1)OCO2)c1cc(C2CCCN(C(=O)C3CCCCC3)C2)on1 (configuration not stated),?,i,?,i,23.1µM
COC(=O)CC1Oc2ccc(Cl)cc2-n2cc(-c3ccc(F)cc3)nc21 (configuration not stated),nt,nt,i,nt,i
CC(C)CN(C(=O)c1cc(Cl)nc2ccccc12)c1c(N)n(Cc2ccccc2)c(=O)[nH]c1=O,i,i,i,i,i
CCOC(=O)C1=CN(Cc2ccco2)S(=O)(=O)N(CC)C1c1ccc(C(F)(F)F)cc1 (configuration not stated),i,i,16µM,i,23µM
CCCCN(C)c1nc(-c2ccco2)c2c(c1C#N)CC(C)(C)OC2,i,-67.0,?,?,?
CCCCOC(=O)c1ccc(NC(=S)NC(=O)c2c(Br)c(C)nn2C)cc1,i,i,21µM,i,?
CCN(C(=O)C1CCN(S(=O)(=O)c2cc(Br)cc3c2N(C(C)=O)CC3)CC1)c1cccc(C)c1,nt,nt,23µM,nt,?
CCOc1ccc(NC(=O)N2CCC(N3CCCCC3)CC2)cc1,nt,nt,i,nt,i
Cc1cc(/C=C/c2ccnc3ccccc23)ccc1N,nt,nt,20µM,nt,8.9µM
CC(C)c1ccc(NC(=O)c2cc(S(=O)(=O)NC3CCCCC3)ccc2F)cc1,nt,nt,18.4µM,nt,16.4µM
COc1ccc(-c2csc3ncn(-c4cccc(C)c4)c(=O)c23)cc1OC,i,?,?,i,?
CCOc1ccc(S(=O)(=O)N2CCCCC2)cc1NC(=O)Cc1cc(OC)c(OC)c(OC)c1,i,i,i,i,i
CC(=O)c1cccc(NS(=O)(=O)c2cc3c(cc2C)NC(=O)CO3)c1,i,i,i,i,i
CCOC(=O)/C(=C\c1ccccc1)C(=O)CCN1CCOCC1,i,i,1.5µM,i,1.6µM
CNc1ccc(Br)cc(C(=O)/C=C/c2ccc3c(c2)OCO3)c1=O,?,-100.3,18.4µM,?,18.4µM
NC(=O)[C@@H]1CCCNc2c(I)cc([N+](=O)[O-])cc2C(=O)N[C@@H](Cc2ccccc2)C(=O)N[C@@H](Cc2cnc[nH]2)C(=O)N1,i,i,i,i,i
Cc1ccc(NC(=S)NCCN(C2CCCCC2)C2CCCC2)cc1C,?,-67.1,?,?,20.6µM
COc1ccc(CCNC(=O)C(=O)N2CCCC2)cc1OC,i,i,i,i,i
COc1ccc(CCNC(=O)c2cccc(S(=O)(=O)N3CCCCCC3)c2)cc1,i,i,?,?,?
C=CCn1c(Cn2c(-c3cnccn3)nc3ccccc32)nc2ccccc21,i,i,?,i,i
COc1ccccc1/C=C/C=C(\C#N)C(=O)NC(C)c1ccccc1 (configuration not stated),?,-94.2,20.6µM,?,i

# Compound activity (PubChem BioAssay)
